High-throughput results as filed in PubChem.
HT1080 IDH1KD tx = kills HT-1080 cells with IDH1 knockdown; AID 686971; actives 2% (n = 360,000); HT-1080 IDH1 knockdown viability, ATP luminescence, 48 h; Potency, µM (titrated, usually from 46.1 µM), usual class: cytotoxic
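Luminescent ATP read-out (CellTiter-Glo, 10 min at room temperature) after 48 h compound exposure at 37 °C gave viability of IDH1-knockdown HT-1080 cells. Activity was normalised to DMSO and cell-free wells, then fitted as concentration-response curves.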
KB-3-1 cytotox = kills parental KB-3-1 adenocarcinoma cells | KB-3-1 viability, CellTiter-Glo ATP luminescence, 72 h | Potency, µM (highest dose often 46.1 µM), most hits filed as cytotoxic | actives 1.4% (n = 400,000) | AID 1347075; note: nearly all actives have a fitted effect of over 60% in size
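Screening of KB-3-1 cells (DMEM, 10% FBS, phenol-red free) ran from lowest to highest compound concentration; after 72 h at 37 °C viability was read luminescently and curves fitted.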
TDP1 cell noCPT = qHTS for Inhibitors of human tyrosyl-DNA phosphodiesterase 1 (TDP1): qHTS in cells in absence of CPT; Potency, µM (doses to about 46.2 µM), hits mostly inhibitors; AID 686978, 2013; DT40 Tdp1-/- hTDP1 cells, no CPT, ATP luminescence, 48 h; actives 15% (n = 420,000); note: nearly all actives have a fitted effect of over 55% in size
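Growth kinetics read by CellTiter-Glo luminescence after ≥48 hr at 37 °C. Cells: DT40 Tdp1-/- stably carrying human TDP1, 400 per well, compound exposure in the absence of CPT (DMSO vehicle).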
TDP1 cell CPT = DT40-hTDP1 cell growth loss with CPT | chicken DT40 Tdp1-/-;hTDP1 cells + 20 nM CPT, ATP luminescence, 48 h | Potency, µM (titrated, usually from 46.2 µM), hits mostly inhibitors | actives 12% (n = 420,000) | AID 686979; note: nearly all actives have a fitted effect of over 55% in size
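Chicken DT40 Tdp1-/- cells complemented with human TDP1, 400 cells/well, exposed to compounds plus 20 nM camptothecin for at least 48 h at 37 C; viability read as ATP content by CellTiter-Glo luminescence.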
HT1080NT lethal = kills 2HG-producing HT-1080-NT fibrosarcoma cells; HT-1080-NT fibrosarcoma viability, CellTiter-Glo ATP luminescence, 48 h; Potency, µM (highest dose often 46.1 µM), usual class: cytotoxic; actives 1.6% (n = 360,000);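 note: NT is the 2HG producing partner of a matched IDH1 knockdown line; nearly all actives have a fitted effect of over 55% in size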
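Fibrosarcoma NT cells, 750 per well in 5% FBS RPMI, were exposed to compound for 48 hours. Viability: CellTiter-Glo luminescence.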
KB-V1 cytotox = KB-V1 MDR subline cytotoxicity; KB-V1 MDR cells viability, CellTiter-Glo, 72 h; Potency, µM (titrated, usually from 46.1 µM), hits mostly cytotoxic; actives 3.4% (n = 400,000); AID 1347076; note: nearly all actives have a fitted effect of over 60% in size
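Cytotoxicity toward P-gp-expressing KB-V1 cells was determined as loss of CellTiter-Glo luminescence after 72 h at 37 degrees C. Compounds were tested in quantitative HTS format across a concentration range, with curves fitted to normalized data.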
Hits are given with their value; . = inactive; ? = inconclusive; / = no result given; [ ] = another dose, or the depositor's remark. Shown are actives, neighbours in structure and some others; about 19% of the full set was active somewhere. Calls come from the whole dose curve; as a rule, active = well fitted curve in the direction sought with a large enough effect; inconclusive = small, poorly fitted or top-dose-only effect, or another doubt; inactive = no such curve, though single readings can be large; an effect the other way counts as inactive or inconclusive.

SMILES | HT1080 IDH1KD tx | KB-3-1 cytotox | TDP1 cell noCPT | TDP1 cell CPT | HT1080NT lethal | KB-V1 cytotox
CCCCSc1nc(SCC(=O)NCc2ccco2)c2c3c(sc2n1)COC(C)(CC)C3 (stereo not drawn) | . | . | . | . | . | .
COc1ccc(C(=O)N2CCC[C@@]3(CCN(Cc4cc(C(F)(F)F)cc(C(F)(F)F)c4)C3)C2)cc1 | / | / | ? | . | / | /
CCOC(=O)c1sc(NC(C)=O)nc1C | .[9.24 µM] | . | . | ? | . | .
COc1ccc(C2/C=C\CN(CC3CC3)CC(=O)N2Cc2ccc(F)cc2)cc1 (stereo not drawn) | . | . | ? | ? | . | .
S=C(NCCc1ccccc1)Nc1nccs1 | . | . | 15µM | ? | . | .
Cc1cccc(C(=O)n2nc(-c3cccnc3)nc2NCc2ccc(F)cc2)c1 | / | . | . | . | / | .
Cc1cc(C(=O)Nc2sc(C)c(-c3ccc(F)cc3)c2C(N)=O)no1 | . | . | . | . | . | .
COc1ccc(NC(=O)Cn2c(=O)n(CCc3ccccc3)c(=O)c3sc4ccccc4c32)cc1 | / | . | . | . | / | .
COc1ccc(-c2cc(C(=O)Nc3cc(S(N)(=O)=O)ccc3C)c3ccccc3n2)cc1OC | . | . | 23µM | ? | . | .
CCc1ccc2oc(C(=O)Nc3cc(C)ccc3C)cc(=O)c2c1 | / | . | . | . | / | .
C[C@@H]1CN([C@H](C)CO)C(=O)c2cc(NC(=O)Nc3cccc4ccccc34)ccc2O[C@H]1CN(C)Cc1ccc(C(F)(F)F)cc1 | . | . | 8.2µM | 10µM | . | .
S=c1[nH]nc(-c2cc(-c3ccsc3)n[nH]2)n1-c1cccc2ccccc12 | . | . | 29µM | ? | . | .
Cc1ccc(-n2cccn2)c(CN2CCCC(C(=O)c3sccc3C)C2)c1 (stereo not drawn) | ? | ? | 23µM | 23µM | ? | ?
COc1cccc(C2=CC(c3ccccc3)n3nnnc3N2)c1 (stereo not drawn) | ? | ? | 3.7µM | 5.8µM | 7.9µM | 6.5µM
Cc1ccc(C(=O)NCCCc2ccccc2)c(Cl)c1 | . | . | . | . | . | .
O=C(Nc1cc2c(cc1Cl)OCCCO2)c1ccc(F)cc1 | . | . | . | . | . | 16.4µM
CNc1nc(Nc2ccc(Br)cc2)nc(N)c1[N+](=O)[O-] | ? | 0.73µM | ? | . | ? | ?
Cc1c(NS(=O)(=O)c2ccc(C(=O)NCc3ccccc3)cc2)c(=O)n(-c2ccccc2)n1C | . | . | ? | . | . | .
CCN(CC)C(=O)Cn1c(=O)n(CCC(=O)Nc2ccc(F)cc2)c(=O)c2sccc21 | . | . | . | . | . | .
CN(C)c1ccc(/C=C/c2ccnc3ccc(Br)cc23)cc1 | / | . | 5.62µM | 5.62µM | / | .
O=c1[nH]c2cc3c(cc2cc1C(c1nnnn1CC1CCCO1)N1CCCC1)OCO3 (stereo not drawn) | . | . | . | . | . | .
Cc1ccc(S(=O)(=O)N2CCN(CC(=O)N/N=C\c3ccc(Cl)c([N+](=O)[O-])c3)CC2)cc1 | . | . | ? | ? | . | .
O=c1[nH]c2cc3c(cc2cc1C(c1nnnn1CC1CCCO1)N1CCCCCC1)OCCO3 (stereo not drawn) | . | . | 14.6µM | ? | . | .
Cc1ccc(-c2cc(C(=O)N/N=C/c3c[nH]c4ccccc34)[nH]n2)cc1 | 2.9µM | 5.2µM | 2.6µM | 2.3µM | ? | 10µM
COc1cccc(CN2CCc3nnc(CCc4ccccc4)n3CC2)c1OC | / | / | . | .[9.04 µM] | / | /
SMILES | HT1080 IDH1KD tx | KB-3-1 cytotox | TDP1 cell noCPT | TDP1 cell CPT | HT1080NT lethal | KB-V1 cytotox
CCC(=O)c1ccc(OCC(=O)Nc2ccccc2C(=O)N2CCCCC2)cc1 | . | . | 16µM | ? | . | .
N#C/C(=C\c1c[nH]c2ccc(Br)cc12)c1ccccn1 | ? | . | 20.6µM | ? | 25.9µM | .
Cc1cc(C(=O)NCc2nnc3n2CCN(Cc2ccc(F)cc2F)CC3)c(C)o1 | / | / | . | . | / | /
CCc1nc(-c2cc(S(=O)(=O)N3CCN(c4ccc(F)cc4)CC3)ccc2OC)no1 | / | . | . | . | / | .
Cc1nnc(NC(=O)CSC2CCCCC2)s1 | . | . | 5.8µM | 1.8µM | . | .
COC(=O)c1ccc(CSc2nnc(CNC(=O)COc3ccc(Cl)cc3)o2)o1 | . | . | ? | 16µM | . | ?
Cc1ccc(S(=O)(=O)N2CCCCC2)cc1NC(=O)C1CCN(C(=O)OC(C)(C)C)CC1 | . | . | 16µM | ? | . | .
Cc1cccc(C)c1OC(=O)c1ccccc1 | . | . | . | . | . | ?
CC1Cc2ccccc2N1S(=O)(=O)c1cnc(Cl)c(Cl)c1 (stereo not drawn) | . | . | 10µM | 16µM | . | .
O=C(Nc1ccccc1N1CCCC1)c1cccc(-c2cc3ccccc3oc2=O)c1 | . | . | 20.6µM | ? | . | 3.66µM
CCCCC1CC2=C(C(=O)OC(C)(C)O2)C(c2cccc3ccccc23)O1 (stereo not drawn) | ? | . | 23.1µM | ? | ? | .
Cc1ccc(NC(=O)CSCC(=O)N(C)Cc2c(F)cccc2Cl)cc1 | . | . | 26µM | 18µM | . | ?
CC(=O)Nc1ccc(CNc2nc(NCc3cccs3)nc3ccsc23)cc1 | ? | . | . | . | ? | .
CC(=O)Nc1cc(C(F)(F)F)ccc1OCCOc1ccccc1 | . | . | 16µM | ? | . | .
O=C(O)c1cc2c(ncc3c(=O)n(-c4ccccc4)[nH]c32)s1 | . | . | . | ? | . | .
Cc1ccc(-c2nnc(SCc3nc4ccccc4[nH]3)n2Cc2ccco2)cc1 | . | . | ? | ? | . | ?
COc1ccccc1-c1cnc(C(O)c2ccc(C)cc2)[nH]1 (stereo not drawn) | . | . | 18µM | . | . | .
CCc1ccccc1N(CC)C(=O)CCc1nc(-c2ccc(C)cc2)no1 | . | ? | 23µM | 23µM | . | .
CC(C)(C)c1ccc(OCC(=O)NCC(c2cccs2)N2CCOCC2)cc1 (stereo not drawn) | . | . | ? | ? | . | .
O=C(C[C@H]1C[C@H](C(=O)N2CCCCC2)[C@@]2(CCc3ccccc3)c3[nH]c4cc(-c5ccco5)ccc4c3CCN2C1=O)NCCC1=CCCCC1 | . | . | 18.4µM | ? | . | .
COc1ccc(C(c2nnnn2C2CCCC2)N2CCN(C(=O)c3ccco3)CC2)cc1OC (stereo not drawn) | . | . | . | . | . | .
Cc1ccc(NC(=O)c2ccc(NCCCN3CCC(C)CC3)c([N+](=O)[O-])c2)c(C)c1 | . | . | 16µM | ? | ? | .
CCN(c1ccccc1)S(=O)(=O)c1ccc(C(=O)N(CCCN(C)C)c2nc3c(C)cccc3s2)cc1 | ? | . | ? | ? | ? | .
N#Cc1ccccc1S(=O)(=O)N1CCN(C(=O)c2cc3c(s2)CCC3)CC1 | . | . | . | . | . | .
